Laboratory results from publication PMC5540273 (PLoS ONE, 2017).

Key:
Details in all cases: concentration: 1 μM, replicates: in singlicate; n = 1
[1] = tested on: STK36
[2] = tested on: STK39
[3] = tested on: SYK
[4] = tested on: SgK110
[5] = tested on: T1, TAK1
T1 construct: gene MAP3K7

[6] = tested on: TAOK1
[7] = tested on: TAOK2
[8] = tested on: TAOK3
[9] = tested on: TBK1
[10] = tested on: TEC
[11] = tested on: TESK1
[12] = tested on: TGFBR1
[13] = tested on: TGFBR2
[14] = tested on: TIE1
[15] = tested on: T2, TIE2
T2 construct: gene TEK

[16] = tested on: TLK1
[17] = tested on: TLK2
[18] = tested on: TNIK
[19] = tested on: TNK1
[20] = tested on: TNK2
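Note: KINOMEscan kinase panel screen.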

Structure (SMILES) | %Inh [1] | %Inh [2] | %Inh [3] | %Inh [4] | %Inh [5] | %Inh [6] | %Inh [7] | %Inh [8] | %Inh [9] | %Inh [10] | %Inh [11] | %Inh [12] | %Inh [13] | %Inh [14] | %Inh [15] | %Inh [16] | %Inh [17] | %Inh [18] | %Inh [19] | %Inh [20]
CN(c1ccc(NC(=O)N2CCN(CCCN3CCOCC3)CC2)cc1)c1ccnc(Nc2ccc(CS(C)(=O)=O)cc2)n1.Cl [GW830899] | 5% | 0% | 15% | 0% | 0% | 0% | 0% | 0% | 53% | 0% | 9% | 6% | 59% | 0% | 16% | 2% | 0% | 15% | 41% | 12%
COC(=O)Nc1nc2ccc(Oc3ccc(NC(=O)Nc4cc(C(F)(F)F)ccc4F)cc3)cc2[nH]1.Cl [GW654607] | 0% | 13% | 29% | 55% | 94.7% | 0% | 0% | 6% | 0% | 0% | 0% | 0% | 7% | 97.7% | 99.7% | 7% | 4% | 5% | 48% | 12%
O=C1NC(=O)C(c2ccccc2Cl)=C1Nc1cccc(Cl)c1 [SB-342409] | 0% | 9% | 0% | 0% | 0% | 0% | 0% | 11% | 7% | 13% | 20% | 4% | 71% | 7% | 0% | 68% | 50% | 0% | 12% | 18%
COc1cccc(C2=C(Nc3cccc(O)c3)C(=O)NC2=O)c1 [SB-390771] | 0% | 8% | 22% | 18% | 100% | 10% | 36% | 9% | 30% | 7% | 34% | 19% | 0% | 0% | 0% | 29% | 33% | 0% | 0% | 15%
CN(C)c1ncnc2nc[nH]c12 [SKF-31736] | 0% | 5% | 0% | 0% | 0% | 0% | 26% | 3% | 34% | 0% | 0% | 0% | 0% | 5% | 0% | 0% | 0% | 0% | 0% | 0%
Cc1ccc(O)cc1Nc1ccnc2ccc(C(C)(C)C)cc12 [GW856805] | 0% | 43% | 24% | 0% | 57% | 35% | 13% | 28% | 27% | 31% | 0% | 8% | 93.2% | 38% | 39% | 0% | 31% | 0% | 69% | 13%
CCn1cnc2c(NCc3ccccc3)ncnc21 [SKF-96418] | 0% | 16% | 0% | 0% | 0% | 0% | 27% | 0% | 17% | 0% | 15% | 25% | 0% | 0% | 0% | 0% | 1% | 0% | 2% | 0%
Cc1ccccc1CC(=O)N1CCc2cc(-c3cn(C)c4ncnc(N)c34)ccc21 [GSK2603346] | 0% | 13% | 0% | 0% | 6% | 0% | 0% | 0% | 5% | 0% | 45% | 0% | 3% | 87% | 48% | 0% | 0% | 0% | 0% | 27%
O=C(Nc1n[nH]c2nc(-c3ccccc3)ccc12)C1CC1 [SB-708999] | 8% | 0% | 0% | 0% | 0% | 40% | 0% | 7% | 8% | 0% | 17% | 0% | 0% | 15% | 3% | 0% | 0% | 79% | 0% | 2%
O=C(Nc1n[nH]c2nc(-c3ccccc3O)ccc12)C1CC1 [SB-711880] | 0% | 0% | 0% | 0% | 9% | 9% | 0% | 0% | 27% | 63% | 0% | 0% | 0% | 16% | 0% | 22% | 0% | 79% | 20% | 0%
